# Bioassay records deposited in PubChem by National Center for Advancing Translational Sciences (NCATS).
# TDP1 cell CPT = DT40-hTDP1 cell growth loss with CPT; chicken DT40 Tdp1-/-;hTDP1 cells + 20 nM CPT, ATP luminescence, 48 h; Potency, µM (highest dose often 46.2 µM), for inactives: at the top dose activity change, negative = growth inhibition, actives largely listed as inhibitors; hit rate 12% among 420,000; AID 686979; note: nearly all actives have a fitted effect of over 55% in size
#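 Cell growth measured by CellTiter-Glo luminescence after a minimum 48 h, 37 C compound exposure with 20 nM CPT in Tdp1-knockout DT40 cells stably expressing hTDP1, seeded 400/well; qHTS titration format.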
# HT1080 IDH1KD tx = toxicity to HT-1080 IDH1 knockdown cells (counter line); HT-1080 IDH1 knockdown viability, ATP luminescence, 48 h; Potency, µM (series often up to 46.1 µM), without a hit: top-dose activity, negative = toxicity, actives largely listed as cytotoxic; hit rate 2% among 360,000; AID 686971;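 note: 0% = DMSO wells and -100% = cell-free medium wells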
#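 Cytotoxicity counter-line: IDH1KD HT-1080, 48 h, CellTiter-Glo. Curves classed by r2, magnitude and activity.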
# KB-3-1 cytotox = kills parental KB-3-1 adenocarcinoma cells | KB-3-1 viability, CellTiter-Glo ATP luminescence, 72 h | hit rate 1.4% among 400,000 | Potency, µM (highest dose often 46.1 µM), most hits filed as cytotoxic; note: nearly all actives have a fitted effect of over 60% in size
#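 Parental KB-3-1 viability, qHTS format: 72 h compound exposure, 37 °C; CellTiter-Glo; media-only wells and DMSO plates as controls; concentration-effect fits on corrected data.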
# HT1080NT lethal = kills 2HG-producing HT-1080-NT fibrosarcoma cells; Potency, µM (top dose mostly 46.1 µM), for the others: at the highest dose activity, negative = less viability, actives largely listed as cytotoxic; AID 686970; hit rate 1.6% among 360,000; HT-1080-NT fibrosarcoma viability, CellTiter-Glo ATP luminescence, 48 h;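 note: NT is the 2HG producing partner of a matched IDH1 knockdown line; 0% = DMSO-treated cells and -100% = media-only wells without cells; nearly all actives have a fitted effect of over 55% in size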
#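 HT-1080-NT fibrosarcoma cells (2HG-overproducing), 750 cells/well in RPMI with 5% FBS, dosed after 2 h and incubated 48 h at 37C. CellTiter-Glo luminescence normalized to DMSO and no-cell wells; concentration-response curves fitted and classed.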
# DT40 TDP1 no CPT = qHTS for Inhibitors of human tyrosyl-DNA phosphodiesterase 1 (TDP1): qHTS in cells in absence of CPT. Potency, µM (highest dose often 46.2 µM), inactives show at the top dose activity change, negative = growth inhibition, usual class: inhibitors. DT40 Tdp1-/- hTDP1 cells, no CPT, ATP luminescence, 48 h. AID 686978, 2013. hit rate 15% among 420,000; note: nearly all actives have a fitted effect of over 55% in size
#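 DT40 Tdp1-/-;hTDP1 cells, no CPT (DMSO vehicle only), 400 cells/well; compounds pin-transferred; ≥48 hr, 37 °C; CellTiter-Glo 30 min RT dark, luminescence read.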
# KB-V1 MDR tox = kills drug-selected multidrug resistant KB-V1 cells; KB-V1 MDR cells viability, CellTiter-Glo, 72 h; Potency, µM (doses to about 46.1 µM), most hits filed as cytotoxic; hit rate 3.4% among 400,000; note: nearly all actives have a fitted effect of over 60% in size
#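 KB-V1 MDR subline cells in DMEM (phenol-red free, 10% FBS) exposed to compounds in qHTS concentration series for 72 h at 37 degrees C. Viability read by CellTiter-Glo luminescence; concentration-effect curves fitted after normalization and correction.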
# Active calls of the source: *; i = inactive; u = inconclusive; x = no result given; ! = a repeat was not active; [ ] = another dose, or the depositor's remark. Shown are actives, neighbours in structure and some others; about 19% of the full set was active somewhere. Calls come from the whole dose curve; as a rule, active = well fitted curve in the direction sought with a large enough effect; inconclusive = small, poorly fitted or top-dose-only effect, or another doubt; inactive = no such curve, though single readings can be large; an effect the other way counts as inactive or inconclusive. Unless noted, % is set by controls: 0 for no effect and ±100 for the full control effect; potency is the fitted concentration of half-maximal effect.
SMILES,TDP1 cell CPT,HT1080 IDH1KD tx,KB-3-1 cytotox,HT1080NT lethal,DT40 TDP1 no CPT,KB-V1 MDR tox
CCC(CC)c1nn2c(=O)cc(COc3ccc(NC(=O)c4ccccc4C)cc3)nc2s1,u,x,i,x,2.3µM*,i
CSc1ccc(CN(C)CC(=O)Nc2ccccc2Br)cc1,23µM*,-20%,i,-4%,u,i
O=C(Nc1nnc([C@@H]2C[C@H](O)[C@@H](CO)O2)s1)Nc1cccc2c1CCCC2,-6%,17%,i,2%,-13%,i
CC1=C(/C=C/C(C)=C/C=C/C(C)=C/C=C/C=C(C)/C=C/C=C(C)/C=C/C(=O)[C@]2(C)CC(O)CC2(C)C)C(C)(C)CC(O)C1 (stereo not given in full),20%,x,x,x,9%,x
COc1cc(CC2COC(=O)C2(O)Cc2ccc(O)c(OC)c2)ccc1O (stereo not given),12µM*,-19%,i,-1%,9.2µM*,i
Cc1ccc(CNC(=O)Cc2ccc(-n3cccc3)cc2)cc1,1.3µM*,4.6µM*,7.3µM*,u,0.82µM*,2.3µM*
Cc1ccc(CSc2nc3ccccc3c3nc(CCn4c(C)nc5ccccc54)nn23)cc1,-13%,x,i,x,-15%,i
Cc1cc(N/N=C/c2ccc(O)cc2O)nc(-n2nc(C)cc2C)n1,0.23µM*,u,u,-30%,0.29µM*,u
N=C1C(c2ccccc2)=C(O)CN1c1cccc(S(=O)(=O)N2CCCCC2)c1,-14%,2%,i,0%,19%,i
O=C(O)C(O)C(O)(Cc1ccc(O)cc1)C(=O)O (stereo not given),16%[9.04 µM],x,x,x,-14%[9.04 µM],x
O=C(C1CCCN1S(=O)(=O)c1ccc(Cl)c(Cl)c1)N1CCOCC1 (stereo not given),-16%,14%,i,10%,-13%,i
C[C@@H]1C=C(C(=O)NCc2nc3ccccc3[nH]2)O[C@H](OCc2ccc(CO)cc2)C1,16µM*,-5%,i,-22%,u,i
Cc1ccc(-c2nc(C(=O)N3CCN(c4ccccc4)CC3)c3n2CCCCC3)cc1,x,x,i,x,x,i
Cc1ccc(NC(=O)Cn2c(=O)n(Cc3nc(-c4ccccc4)no3)c(=O)c3cc4c(cc32)OCO4)cc1C,-9%,x,i,x,u,i
CC(C)c1ccc2c(c1)C(c1ccc(N3CCOCC3)cc1)=NNC(c1cccs1)=N2,u,-2%,i,9%,u,i
COc1cccc(-c2ccc3ncnc(NC4CCNCC4)c3c2)c1,u,x,x,x,13µM*,x
O=C(N/N=C/C(Br)=C\c1ccccc1)c1cccs1,15µM*,21µM*,i,u,13µM*,i
Cc1cc(C)c(S(=O)(=O)N2CCCCC2)cc1N(C)S(=O)(=O)c1ccc(Cl)cc1,23µM*,-6%,i,-3%,16µM*,i
Cc1cc(C)cc(-n2nnc(C(=O)NCc3ccc4c(c3)OCO4)c2N)c1,3%,5%,i,8%,-15%,8.2µM*
O=C1CCN(Cc2ccc(Br)cc2)CCN1[C@H](CO)c1ccccc1,u,8%,u,9%,14µM*!,u
COc1cc(OC)cc(C(=O)Nc2ccc(-c3nc4ccccc4s3)cc2C)c1,x,x,i,x,x,i
COC(=O)c1ccc(Cn2nnc3c(=O)[nH]c(C4CCCN(S(=O)(=O)c5ccc(C)cc5)C4)nc32)cc1 (stereo not given),-20%,6%,i,-2%,u,i
CO[C@@H]1[C@@H](O[C@@H]2O[C@H](C)[C@@H](O[C@H]3C[C@@](C)(O)[C@@H](OC(=O)CC(C)C)[C@H](C)O3)[C@H](N(C)C)[C@H]2O)[C@@H](CC=O)C[C@@H](C)[C@@H](O)/C=C/C=C/C[C@@H](C)OC(=O)C[C@H]1O,6.7µM*,x,x,x,6µM*,x
O=C(COc1cc2oc(=O)c3c(c2cc1Cl)CCC3)N1C[C@H]2C[C@@H](C1)c1cccc(=O)n1C2,-10%,-3%,i,0%,1%,i
O=C(C1CCCCC1)N1C[C@@H](O)[C@H](n2cc(-c3ccc(F)cc3)nn2)C[C@@H]1c1ccccc1,u,u,18µM*,u,15µM*,i
SMILES,TDP1 cell CPT,HT1080 IDH1KD tx,KB-3-1 cytotox,HT1080NT lethal,DT40 TDP1 no CPT,KB-V1 MDR tox
Cc1cc(C(=O)N/N=C/c2ccc(-c3ccccc3Cl)o2)n[nH]1,-28%,-1%,u,1%,u,23µM*
Cc1ccsc1/C=N/N=C/c1sccc1C,-16%,1%,i,0%,u,i
O=C(O)CCn1cc(/C=C\C(=O)c2ccc(Cl)cc2)c(-c2cccc(Br)c2)n1,u,u,i,-18%,18µM*,i
O=C(NNC(=O)c1ccc(NC(=O)c2ccccc2)cc1)c1ccc(F)cc1,30%,0%,i,7%,11%,i
Cc1nc(Cl)cc(N/N=C/c2ccc(O)cc2)n1,3%,4%,i,-16%,u,i
O[C@H]1C[C@H](c2ccccc2)N(Cc2cccs2)C[C@@H]1n1cc(C2CC2)nn1,u,-17%,i,-20%,21µM*,i
COc1ccccc1C1OC(c2cccc([N+](=O)[O-])c2)=NN1C(C)=O (stereo not given),2%,17%,i,14%,-27%,i
Cc1cc(Cl)ccc1OCC(=O)Nc1cccc(-c2nc3ccccc3o2)c1,u,x,i,x,13µM*,i
CCCSCCCNC(=O)CN1C(=O)COc2ccc(S(=O)(=O)N3CCC(C)CC3)cc21,x,x,i,x,x,u
COc1ccc(N2CCN(C(=O)c3cnc(SC)nc3C)CC2)cc1,0%,x,i,x,-13%,i
COc1cc(/C=C/C(C)=O)cc(OC)c1OC,-30%,0%,23µM*,-8%,u,i
COc1ccccc1N1CCN(C(=O)NCc2ccc(Cl)cc2)CC1,-8%,-8%,i,-12%,u,i
CCOc1ccc(OCc2cccc(C(=O)O)c2)cc1,15µM*,7.9µM*,i,7.9µM*,8.2µM*,i
Cc1ccc(/C=N/N2CCN(C3c4ccccc4-c4ccccc43)CC2)s1,-14%,16%,i,19%,u,i
COc1ccc(CNC(=O)c2cccc3c(-c4cnn(C)c4)coc23)cc1OC,u,u,i,23µM*,u,i
CC(=O)c1ccc(N(CC(=O)NC2CCCCC2)C(=O)CNC(=O)c2ccco2)cc1,3%,2%,i,-6%,-16%,i
CCOC(=O)c1c(C)[nH]c(C)c1S(=O)(=O)N1CCCC(C(=O)N2CCN(c3ccc(Cl)cc3)CC2)C1 (stereo not given),16µM*,x,i,x,u,i
O=C(/C=C/c1c(F)c(F)c(F)c(F)c1F)Nc1cccc([S+](=O)([O-])Nc2ccccc2F)c1,x,x,i,x,x,i
